Holding throughout (test): DAPPL (digital affinity profiling via proximity ligation, sequencing); 10 mM Tris-HCl pH 7.5, 50 mM NaCl, 1 mM DTT, 4% glycerol, room temperature, 30 min; GST-TFs on glutathione beads, 16-mer random dsDNA library, 0.1% formaldehyde crosslink after washing; high values mean tight binding
The target of one assay is T1, FLI1 (Homo sapiens, UniProt Q01543 1-452).
T1 sequence: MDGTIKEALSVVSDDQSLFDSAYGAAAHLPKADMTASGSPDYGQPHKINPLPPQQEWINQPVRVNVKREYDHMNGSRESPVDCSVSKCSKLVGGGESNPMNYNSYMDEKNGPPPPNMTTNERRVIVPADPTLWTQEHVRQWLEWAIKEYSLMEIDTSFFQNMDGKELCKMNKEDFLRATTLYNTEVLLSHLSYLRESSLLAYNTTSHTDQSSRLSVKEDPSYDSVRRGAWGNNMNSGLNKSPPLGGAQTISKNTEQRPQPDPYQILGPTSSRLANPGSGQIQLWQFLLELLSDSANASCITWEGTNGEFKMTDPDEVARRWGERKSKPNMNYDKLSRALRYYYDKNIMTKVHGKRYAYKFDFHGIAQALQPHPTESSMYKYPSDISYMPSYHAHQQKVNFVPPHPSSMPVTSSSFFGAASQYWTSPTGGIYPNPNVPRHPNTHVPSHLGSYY
As to conditions: protein: recombinant; tags: N-terminal GST; dsDNA, one strand shown. In short, it runs like this:
(§1)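 Beads coated with glutathione captured GST-fused human transcription factors that had been expressed in yeast, and the factors were then given DNA barcodes and pooled with a tag-only sample. The pools were incubated with 200 nmole of a random double-stranded 16-mer DNA library in Tris/NaCl/DTT/glycerol buffer for 30 min at room temperature, washed, crosslinked with 0.1% formaldehyde and proximity-ligated with BsaI/T4 ligase at 37 °C for 1 h. PCR amplification and Illumina NextSeq500 sequencing came last. Binding signal is each hexamer's read frequency for a factor divided by its frequency for the tag-only sample.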

A further assay has as its target T2, ELK1 (Homo sapiens, UniProt P19419 1-428).
T2 sequence: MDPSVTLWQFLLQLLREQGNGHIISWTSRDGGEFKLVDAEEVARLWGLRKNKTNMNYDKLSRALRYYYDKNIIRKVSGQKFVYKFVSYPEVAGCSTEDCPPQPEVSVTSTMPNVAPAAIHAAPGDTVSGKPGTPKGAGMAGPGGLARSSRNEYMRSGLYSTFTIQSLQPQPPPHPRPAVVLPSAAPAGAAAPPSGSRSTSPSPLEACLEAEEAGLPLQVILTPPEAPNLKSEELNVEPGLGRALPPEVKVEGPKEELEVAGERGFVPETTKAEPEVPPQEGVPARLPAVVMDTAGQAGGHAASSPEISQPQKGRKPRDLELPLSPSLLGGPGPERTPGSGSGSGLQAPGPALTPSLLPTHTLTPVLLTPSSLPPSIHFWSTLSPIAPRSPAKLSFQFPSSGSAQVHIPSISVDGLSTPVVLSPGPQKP
As to conditions: protein: recombinant; tags: N-terminal GST; dsDNA, one strand shown. Put shortly: as §1

Another assay deals with T3, GABPA (Homo sapiens, UniProt Q06546 1-454).
T3 sequence: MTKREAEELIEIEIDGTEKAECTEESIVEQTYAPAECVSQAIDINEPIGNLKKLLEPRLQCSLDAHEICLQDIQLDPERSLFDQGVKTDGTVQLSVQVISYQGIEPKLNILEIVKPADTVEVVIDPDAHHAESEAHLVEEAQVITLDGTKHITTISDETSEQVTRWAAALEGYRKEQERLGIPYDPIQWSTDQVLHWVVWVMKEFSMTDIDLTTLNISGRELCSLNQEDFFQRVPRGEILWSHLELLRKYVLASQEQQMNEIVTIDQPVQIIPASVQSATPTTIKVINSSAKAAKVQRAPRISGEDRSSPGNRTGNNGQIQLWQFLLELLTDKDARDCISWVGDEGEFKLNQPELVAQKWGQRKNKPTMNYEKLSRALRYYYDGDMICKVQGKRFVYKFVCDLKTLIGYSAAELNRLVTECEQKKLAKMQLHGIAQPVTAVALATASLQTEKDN
As to conditions: protein: recombinant; tags: N-terminal GST; dsDNA, one strand shown. In short, it runs like this:
as §1

For another assay, the target named is T4, ERG (Homo sapiens, UniProt P11308 1-479).
T4 sequence: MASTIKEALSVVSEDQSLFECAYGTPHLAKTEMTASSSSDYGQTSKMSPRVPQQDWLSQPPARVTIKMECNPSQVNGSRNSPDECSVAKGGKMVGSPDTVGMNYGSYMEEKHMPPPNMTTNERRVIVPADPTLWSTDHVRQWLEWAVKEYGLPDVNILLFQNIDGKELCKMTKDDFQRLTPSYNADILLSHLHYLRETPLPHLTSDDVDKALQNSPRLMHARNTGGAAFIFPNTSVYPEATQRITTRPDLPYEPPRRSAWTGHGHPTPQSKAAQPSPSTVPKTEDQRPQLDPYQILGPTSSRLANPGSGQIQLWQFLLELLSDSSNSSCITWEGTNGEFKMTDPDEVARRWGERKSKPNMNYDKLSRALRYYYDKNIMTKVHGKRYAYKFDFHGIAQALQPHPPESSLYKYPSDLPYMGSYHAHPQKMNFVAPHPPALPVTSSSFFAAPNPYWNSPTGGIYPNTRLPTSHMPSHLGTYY
The settings on record: protein: recombinant; tags: N-terminal GST; dsDNA, one strand shown. Put shortly:
as §1

In another assay the target is ELF1 (Homo sapiens, UniProt P32519 1-619). The settings on record: protein: recombinant; tags: N-terminal GST; dsDNA, one strand shown. In short, it runs like this: as §1
Sequence of ELF1 (P32519 whole entry): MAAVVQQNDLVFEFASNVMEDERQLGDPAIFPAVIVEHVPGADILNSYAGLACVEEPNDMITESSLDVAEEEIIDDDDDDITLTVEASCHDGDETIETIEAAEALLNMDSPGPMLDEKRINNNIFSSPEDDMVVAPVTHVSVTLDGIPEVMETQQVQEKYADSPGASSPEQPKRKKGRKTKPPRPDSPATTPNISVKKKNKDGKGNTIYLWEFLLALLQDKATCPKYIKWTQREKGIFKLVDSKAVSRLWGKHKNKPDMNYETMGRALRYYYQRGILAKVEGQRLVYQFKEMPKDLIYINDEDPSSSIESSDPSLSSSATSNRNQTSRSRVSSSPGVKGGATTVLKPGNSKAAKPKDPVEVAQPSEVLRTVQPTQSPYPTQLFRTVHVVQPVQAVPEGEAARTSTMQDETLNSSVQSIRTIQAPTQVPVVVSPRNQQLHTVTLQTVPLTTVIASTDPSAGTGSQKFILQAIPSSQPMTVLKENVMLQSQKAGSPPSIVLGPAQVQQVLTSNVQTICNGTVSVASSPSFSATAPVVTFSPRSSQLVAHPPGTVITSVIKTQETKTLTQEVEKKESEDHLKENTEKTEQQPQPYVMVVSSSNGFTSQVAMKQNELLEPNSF
Another assay concerns the target T5, EHF (Homo sapiens, UniProt Q9NZC4 1-300).
T5 sequence: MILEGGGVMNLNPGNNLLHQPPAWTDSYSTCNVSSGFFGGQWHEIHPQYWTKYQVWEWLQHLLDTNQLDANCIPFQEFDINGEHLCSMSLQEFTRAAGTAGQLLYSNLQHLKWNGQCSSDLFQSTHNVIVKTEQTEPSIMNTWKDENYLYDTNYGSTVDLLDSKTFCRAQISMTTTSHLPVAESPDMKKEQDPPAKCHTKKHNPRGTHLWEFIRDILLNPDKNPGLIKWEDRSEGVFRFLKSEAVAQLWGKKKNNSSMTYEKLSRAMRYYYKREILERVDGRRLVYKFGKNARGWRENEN
As to conditions: protein: recombinant; tags: N-terminal GST; dsDNA, one strand shown. Put shortly:
as §1

In the next assay the target is SPI1 (Homo sapiens, UniProt P17947 1-270). The settings on record: protein: recombinant; tags: N-terminal GST; dsDNA, one strand shown. Put shortly:
as §1

In the next assay the target is T6, ELK3 (Homo sapiens, UniProt P41970 1-407).
T6 sequence: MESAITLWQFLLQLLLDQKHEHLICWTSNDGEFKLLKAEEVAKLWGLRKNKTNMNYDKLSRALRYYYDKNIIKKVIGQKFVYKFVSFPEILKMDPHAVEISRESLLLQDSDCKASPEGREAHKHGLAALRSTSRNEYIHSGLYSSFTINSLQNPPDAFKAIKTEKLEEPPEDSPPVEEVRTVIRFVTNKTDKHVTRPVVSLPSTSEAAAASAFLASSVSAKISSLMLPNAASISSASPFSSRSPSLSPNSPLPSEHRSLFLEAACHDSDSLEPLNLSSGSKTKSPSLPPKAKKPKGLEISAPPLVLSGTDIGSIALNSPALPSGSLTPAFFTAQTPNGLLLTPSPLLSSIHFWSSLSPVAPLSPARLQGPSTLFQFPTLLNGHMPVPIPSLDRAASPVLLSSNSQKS
As to conditions: protein: recombinant; tags: N-terminal GST; dsDNA, one strand shown. In short, it runs like this:
as §1

The target of a further assay is T7, FEV (Homo sapiens, UniProt Q99581 1-238).
T7 sequence: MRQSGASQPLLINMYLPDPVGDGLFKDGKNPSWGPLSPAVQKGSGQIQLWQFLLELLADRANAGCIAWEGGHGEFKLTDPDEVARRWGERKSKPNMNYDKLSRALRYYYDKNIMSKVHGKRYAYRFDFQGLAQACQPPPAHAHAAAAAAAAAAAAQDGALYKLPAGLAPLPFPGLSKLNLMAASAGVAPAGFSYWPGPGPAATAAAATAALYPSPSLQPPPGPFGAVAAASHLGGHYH
As to conditions: protein: recombinant; tags: N-terminal GST; dsDNA, one strand shown. Put shortly: as §1

The target in the next assay is ETV5 (Homo sapiens, UniProt P41161 1-510). The settings on record: protein: recombinant; tags: N-terminal GST; dsDNA, one strand shown. In short, it runs like this:
as §1

The next assay deals with HSF1 (Homo sapiens, UniProt Q00613 1-529). The settings on record: protein: recombinant; tags: N-terminal GST; chain copies: 3; dsDNA, one strand shown. Put shortly: as §1
Sequence of HSF1 (Q00613 whole entry): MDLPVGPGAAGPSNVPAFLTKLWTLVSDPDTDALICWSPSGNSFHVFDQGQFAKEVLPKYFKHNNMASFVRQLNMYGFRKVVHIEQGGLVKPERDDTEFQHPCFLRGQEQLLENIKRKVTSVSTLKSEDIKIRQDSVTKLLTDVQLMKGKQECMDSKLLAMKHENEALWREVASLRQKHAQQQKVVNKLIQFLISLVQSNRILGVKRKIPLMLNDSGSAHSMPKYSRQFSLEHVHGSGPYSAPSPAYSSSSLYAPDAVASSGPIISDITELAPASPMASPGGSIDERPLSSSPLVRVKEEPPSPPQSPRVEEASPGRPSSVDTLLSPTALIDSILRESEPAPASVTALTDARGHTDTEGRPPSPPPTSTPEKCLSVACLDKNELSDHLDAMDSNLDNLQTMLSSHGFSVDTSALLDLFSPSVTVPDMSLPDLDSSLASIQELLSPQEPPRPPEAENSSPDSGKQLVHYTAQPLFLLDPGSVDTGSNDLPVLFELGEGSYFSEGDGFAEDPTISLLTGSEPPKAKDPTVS
Another assay has as its target T8, SPIC (Homo sapiens, UniProt Q8N5J4 1-248).
T8 sequence: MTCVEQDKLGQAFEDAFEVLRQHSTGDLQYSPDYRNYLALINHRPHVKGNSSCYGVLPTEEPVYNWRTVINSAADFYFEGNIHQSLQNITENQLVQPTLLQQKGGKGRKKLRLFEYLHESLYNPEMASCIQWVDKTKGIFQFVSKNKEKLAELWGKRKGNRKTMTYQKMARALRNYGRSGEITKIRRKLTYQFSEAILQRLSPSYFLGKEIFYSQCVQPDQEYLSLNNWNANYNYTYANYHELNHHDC
As to conditions: protein: recombinant; tags: N-terminal GST; dsDNA, one strand shown. Put shortly:
as §1

A further assay has as its target ELF4 (Homo sapiens, UniProt Q99607 1-663). The settings on record: protein: recombinant; tags: N-terminal GST; dsDNA, one strand shown. Put shortly:
as §1

For a further assay, the target named is T9, ETV2 (Homo sapiens, UniProt O00321 1-342).
T9 sequence: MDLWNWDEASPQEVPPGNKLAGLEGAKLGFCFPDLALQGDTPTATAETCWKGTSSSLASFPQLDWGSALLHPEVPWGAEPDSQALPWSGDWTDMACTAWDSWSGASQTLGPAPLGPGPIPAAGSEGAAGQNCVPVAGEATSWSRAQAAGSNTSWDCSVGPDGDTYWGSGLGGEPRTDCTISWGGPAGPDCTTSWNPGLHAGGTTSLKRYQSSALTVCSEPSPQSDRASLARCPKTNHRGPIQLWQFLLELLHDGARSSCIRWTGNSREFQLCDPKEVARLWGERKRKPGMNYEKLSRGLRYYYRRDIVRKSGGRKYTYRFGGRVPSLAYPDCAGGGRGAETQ
The settings on record: protein: recombinant; tags: N-terminal GST; dsDNA, one strand shown. Put shortly: as §1

A further assay deals with CRX (Homo sapiens, UniProt O43186 1-299). The settings on record: protein: recombinant; tags: N-terminal GST; dsDNA, one strand shown. In short, it runs like this:
as §1

Another assay concerns the target ETV1 (Homo sapiens, UniProt P50549 1-477). As to conditions: protein: recombinant; tags: N-terminal GST; dsDNA, one strand shown. Put shortly:
as §1

Sequence of ETV1 (P50549 whole entry): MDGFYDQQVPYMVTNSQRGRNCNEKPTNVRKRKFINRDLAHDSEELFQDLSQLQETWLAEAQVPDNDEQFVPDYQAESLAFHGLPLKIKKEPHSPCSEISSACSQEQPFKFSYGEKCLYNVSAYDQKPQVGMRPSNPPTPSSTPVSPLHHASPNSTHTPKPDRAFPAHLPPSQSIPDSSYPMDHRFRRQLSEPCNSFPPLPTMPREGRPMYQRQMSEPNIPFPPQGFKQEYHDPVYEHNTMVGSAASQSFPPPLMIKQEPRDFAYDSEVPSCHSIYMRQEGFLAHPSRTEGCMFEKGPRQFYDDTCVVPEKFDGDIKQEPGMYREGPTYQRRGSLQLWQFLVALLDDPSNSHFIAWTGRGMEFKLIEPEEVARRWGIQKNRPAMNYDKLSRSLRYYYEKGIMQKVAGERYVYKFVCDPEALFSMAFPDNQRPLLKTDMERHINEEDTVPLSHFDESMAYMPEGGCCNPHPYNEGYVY
Sequence of ETV5 (P41161 whole entry): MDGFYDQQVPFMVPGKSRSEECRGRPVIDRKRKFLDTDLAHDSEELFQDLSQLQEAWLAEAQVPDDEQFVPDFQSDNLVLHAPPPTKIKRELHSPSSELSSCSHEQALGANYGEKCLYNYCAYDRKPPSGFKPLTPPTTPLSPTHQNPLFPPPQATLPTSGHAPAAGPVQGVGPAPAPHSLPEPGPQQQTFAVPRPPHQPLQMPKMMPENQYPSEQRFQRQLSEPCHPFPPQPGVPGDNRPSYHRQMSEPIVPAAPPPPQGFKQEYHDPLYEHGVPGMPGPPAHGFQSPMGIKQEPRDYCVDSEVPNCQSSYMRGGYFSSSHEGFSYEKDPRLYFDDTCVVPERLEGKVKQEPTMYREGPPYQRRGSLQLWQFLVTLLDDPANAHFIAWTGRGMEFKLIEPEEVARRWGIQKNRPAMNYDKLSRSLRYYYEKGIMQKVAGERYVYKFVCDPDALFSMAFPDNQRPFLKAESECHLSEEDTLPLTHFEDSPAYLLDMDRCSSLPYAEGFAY
Sequence of CRX (O43186 whole entry): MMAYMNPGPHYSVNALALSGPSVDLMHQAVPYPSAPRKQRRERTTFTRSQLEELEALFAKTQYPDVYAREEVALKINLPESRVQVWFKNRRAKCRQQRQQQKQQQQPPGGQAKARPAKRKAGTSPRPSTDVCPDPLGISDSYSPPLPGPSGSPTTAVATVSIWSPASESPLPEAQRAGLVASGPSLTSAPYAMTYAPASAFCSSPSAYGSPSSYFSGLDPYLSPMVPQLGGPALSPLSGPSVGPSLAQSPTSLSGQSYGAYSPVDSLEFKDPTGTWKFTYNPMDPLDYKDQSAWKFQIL
Sequence of ELF4 (Q99607 whole entry): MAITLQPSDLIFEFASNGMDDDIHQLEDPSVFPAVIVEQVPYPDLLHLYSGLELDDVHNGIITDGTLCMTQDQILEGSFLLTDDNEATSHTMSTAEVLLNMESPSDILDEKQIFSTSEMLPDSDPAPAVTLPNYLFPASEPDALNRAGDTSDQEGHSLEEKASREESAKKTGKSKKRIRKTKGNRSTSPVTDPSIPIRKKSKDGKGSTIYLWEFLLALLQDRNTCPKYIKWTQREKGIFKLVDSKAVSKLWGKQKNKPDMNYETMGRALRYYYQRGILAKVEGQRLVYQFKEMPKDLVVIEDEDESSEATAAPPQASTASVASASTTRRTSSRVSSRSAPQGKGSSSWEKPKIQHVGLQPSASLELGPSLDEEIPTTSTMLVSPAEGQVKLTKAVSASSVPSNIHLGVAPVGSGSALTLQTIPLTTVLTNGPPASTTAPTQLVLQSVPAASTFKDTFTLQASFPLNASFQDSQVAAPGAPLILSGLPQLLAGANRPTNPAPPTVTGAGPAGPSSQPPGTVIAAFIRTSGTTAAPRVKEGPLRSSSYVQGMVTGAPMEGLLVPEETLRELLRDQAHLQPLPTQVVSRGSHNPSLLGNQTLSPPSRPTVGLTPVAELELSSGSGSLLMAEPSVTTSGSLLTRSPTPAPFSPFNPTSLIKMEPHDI

For the sequence TAGCAG, the binding signal in the assay with FLI1 is 1.07 fold enrichment (6-mer frequency, TF over GST control); with ELK1, 1.08 fold enrichment (6-mer frequency, TF over GST control); with GABPA it was 1.03 fold enrichment (6-mer frequency, TF over GST control); with ERG, 1.11 fold enrichment (6-mer frequency, TF over GST control); with ELF1, 1.09 fold enrichment (6-mer frequency, TF over GST control); in the assay with EHF it was 1 fold enrichment (6-mer frequency, TF over GST control). Also, the binding signal in the assay with SPI1 is 1 fold enrichment (6-mer frequency, TF over GST control); with ELK3, 1.19 fold enrichment (6-mer frequency, TF over GST control); with FEV it was 1.03 fold enrichment (6-mer frequency, TF over GST control); in the assay with ETV5, 1.04 fold enrichment (6-mer frequency, TF over GST control); with HSF1, 1.12 fold enrichment (6-mer frequency, TF over GST control); with SPIC, 1.04 fold enrichment (6-mer frequency, TF over GST control). Also, the binding signal with ELF4 is 1.05 fold enrichment (6-mer frequency, TF over GST control); in the assay with ETV2, 1.06 fold enrichment (6-mer frequency, TF over GST control); with CRX it was 1.23 fold enrichment (6-mer frequency, TF over GST control); in the assay with ETV1 it was 1.02 fold enrichment (6-mer frequency, TF over GST control).

The values above are taken from article PMC7862700, “An all-to-all approach to the identification of sequence-specific readers for epigenetic DNA modifications on cytosine”.
